Hits are enriched below; roughly 3.1% of the tested compounds scored in any of these assays.
Vif-APOBEC3G blk = qHTS for Inhibitors of Vif-A3G Interactions: qHTS; DNA dC->dU-editing enzyme APOBEC-3G (Homo sapiens), Q9HC16; Potency, µM (titrated, usually from 46.1 µM), actives largely listed as inhibitors; 0.076% of 410,000 active; HeLa A3G-eYFP + Vif (tagged APOBEC3G with the HIV-1 protein that degrades it), YFP fluorescence, overnight; further: nearly all actives have a fitted effect of over 60% in size
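Read-out is eYFP fluorescence (Ex 488/Em 500-530) from Vif-expressing HeLa A3G-eYFP cells; more signal means A3G escaped Vif-mediated degradation. Cells plated overnight, compound pinned in, incubated overnight at 37 deg C.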
VDR inh = Inhibitors of the vitamin D receptor (VDR): qHTS; Vitamin D3 receptor (Homo sapiens), P11473; VDR-SRC2-3 peptide fluorescence polarization, 2 h; Potency, µM, hits mostly inhibitors; 0.93% of 400,000 active; AID 504847, 2011
Target sequence (P11473 whole entry, looked up): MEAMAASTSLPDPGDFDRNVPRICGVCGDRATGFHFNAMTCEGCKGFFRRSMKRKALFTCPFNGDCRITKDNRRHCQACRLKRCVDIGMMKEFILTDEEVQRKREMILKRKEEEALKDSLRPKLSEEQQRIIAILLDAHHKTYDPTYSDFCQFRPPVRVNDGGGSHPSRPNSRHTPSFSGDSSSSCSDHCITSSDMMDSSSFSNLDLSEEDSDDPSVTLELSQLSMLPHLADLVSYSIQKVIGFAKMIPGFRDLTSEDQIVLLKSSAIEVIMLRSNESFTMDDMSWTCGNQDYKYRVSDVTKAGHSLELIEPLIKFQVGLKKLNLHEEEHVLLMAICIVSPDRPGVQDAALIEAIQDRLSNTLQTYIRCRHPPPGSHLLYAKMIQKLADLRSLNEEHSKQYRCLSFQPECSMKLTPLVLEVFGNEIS
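The screen uses fluorescence polarization to detect compounds that interfere with recruitment of the SRC2-3 coactivator peptide to VDR; plates are read after 2 h at room temperature.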
TSHR antagonist = Antagonists of the Thyroid Stimulating Hormone Receptor: HTS campaign; TSHR-expressing cells, TSH-stimulated cAMP HTRF, 2 h; active compounds read low; activity change, negative = inhibition, % at 11.5 µM; 0.2% of 330,000 active; AID 504810, 2011;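 active means activity change below a set negative limit, meaning inhibition stronger than a set level, cut at about -70% in these data; inconclusive means activity change between two set negative limits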
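TSHR-expressing cells, 200/well, pre-treated with compound, then stimulated with EC80 TSH (4nM final) for 2 hours at 37 deg C. cAMP measured by competitive HTRF: anti-cAMP cryptate antibody in lysis buffer plus cAMP-d2, read after 30 minutes at room temperature.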
PLK1 PBD inh = qHTS for Inhibitors of PLK1-PDB (polo-like kinase 1 - polo-box domain): Primary Screen | Plk1 PBD binding of FITC phosphopeptide, fluorescence polarization | Potency, µM, usual class: inhibitors | Serine/threonine-protein kinase PLK1 (Homo sapiens), P53350 | AID 720504, 2013 | 2.8% of 360,000 active; further: series mostly up to about 57 µM; nearly all actives have a fitted effect of over 65% in size
Vif-A3F inh = qHTS for Inhibitors of Vif-A3F Interactions: qHTS | HeLa A3F-eYFP + Vif (tagged APOBEC3F with the HIV-1 protein that degrades it), YFP fluorescence increase | Potency, µM (series often up to 46.1 µM) | 0.2% of 390,000 active | AID 602313, 2012; further: nearly all actives have a fitted effect of over 65% in size
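Fluorescence increase (Ex 488/Em 500-530) after overnight compound treatment at 37 deg C flags inhibition of Vif-driven A3F-eYFP loss in stable HeLa A3F-eYFP/Vif cells seeded overnight beforehand.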
Large screens that a line does not name were inactive; ! = a repeat was not active. Unless noted, the call rests on the fitted dose curve; in most records, active means well fitted curve in the direction sought with a large enough effect; inconclusive means small, poorly fitted or top-dose-only effect, or another doubt; inactive means no such curve, though single readings can be large; an effect the other way counts as inactive or inconclusive.

S=c1[nH]nc(COc2ccccc2)n1/N=C/C(Cl)=C/c1ccccc1	Vif-APOBEC3G blk inconclusive, VDR inh inconclusive, PLK1 PBD inh 24µM
CCOC(=O)C1=C(CC)Nc2ccccc2N/C1=N\S(=O)(=O)c1cc(Br)ccc1Br	PLK1 PBD inh 21µM
Cc1ccc(NC(=O)Cn2cnc3ccccc32)cc1C	VDR inh inconclusive, PLK1 PBD inh 13µM
Cc1cc(C)c(NC(=O)COC(=O)Cc2ccsc2)c(C)c1	PLK1 PBD inh 27µM
CC(C)=CCC/C(C)=C/CC/C(C)=C/CSCC(=O)O	none (no result: Vif-APOBEC3G blk, TSHR antagonist, PLK1 PBD inh, Vif-A3F inh)
CCNc1nc(NCC)n2c(SCC(=O)Nc3ccccc3F)nnc2n1	PLK1 PBD inh 12µM
O=C(O)CN1C(=O)/C(=C\c2cccc(OC(=O)c3ccco3)c2)SC1=S	none
Cc1ccc(NC(=O)C2CCCN(S(=O)(=O)c3cnc[nH]3)C2)c(Br)c1 (configuration not stated)	VDR inh inconclusive, PLK1 PBD inh 23.8µM!
Cc1cc(C)cc(S(=O)(=O)N2CCN(c3nc(-c4cccs4)nc4ccccc34)CC2)c1	none (no result: Vif-APOBEC3G blk, TSHR antagonist, PLK1 PBD inh, Vif-A3F inh)
O=C(COC(=O)c1ccc(S(=O)(=O)N2CCCC2)cc1)NCc1cccs1	none
CCOc1ccccc1CN1CCNC(=O)C1CC(=O)NC1CCCCC1 (configuration not stated)	none
CNC(=O)C1(C(F)(F)F)C/C(=C\Cc2ccccc2)CCCO1 (configuration not stated)	none (no result: TSHR antagonist, PLK1 PBD inh, Vif-A3F inh)
Cc1cccc(N2NC(=O)/C(=C/c3ccc(-c4ccc(Cl)c(C(=O)O)c4)o3)C2=O)c1	VDR inh inconclusive, PLK1 PBD inh 16.8µM
CCc1ccc(NC2CC(=O)N(CCc3ccc(OC)c(OC)c3)C2=O)cc1 (configuration not stated)	VDR inh inconclusive, PLK1 PBD inh 26.7µM
COc1cc(NC(=O)CSc2nnc3c4ccccc4n(C)c3n2)cc(OC)c1OC	none (no result: Vif-APOBEC3G blk, TSHR antagonist, PLK1 PBD inh, Vif-A3F inh)
S=C(NCCc1ccccc1)Nc1c(Cl)cccc1Cl	PLK1 PBD inh 26.7µM, Vif-A3F inh inconclusive
CS(=O)(=O)c1ccc(C(=O)OCC(=O)Nc2ccc(OC(F)(F)F)cc2)cc1[N+](=O)[O-]	none (no result: TSHR antagonist, PLK1 PBD inh, Vif-A3F inh)
O=S(=O)(NC(=S)c1ccccc1)c1ccc(Cl)cc1	PLK1 PBD inh 15µM, Vif-A3F inh inconclusive
COc1ccc(NC(=S)Nc2cc(C)[nH]n2)cc1Cl	PLK1 PBD inh 17µM
c1ccc(-c2nc(N3CCOCC3)cc(N3CCOCC3)n2)cc1	none
c1coc(CSSCc2ccco2)c1	VDR inh 22µM, PLK1 PBD inh 12µM, Vif-A3F inh inconclusive
CCOc1ccc(-n2c(-c3ccc(Br)cc3)cc3c2CC(C)(C)CC3=O)cc1	none (no result: TSHR antagonist, PLK1 PBD inh)
CCCCC/C=C\C=C\C(O)CCCCCCCC(=O)O (configuration not stated)	none (no result: Vif-APOBEC3G blk, TSHR antagonist, PLK1 PBD inh, Vif-A3F inh)
CCc1oc2ccccc2c1C(=O)c1cc(I)c(O)c(I)c1	VDR inh 32µM (no result: Vif-APOBEC3G blk, TSHR antagonist, PLK1 PBD inh, Vif-A3F inh)
CCOc1ccccc1N1CC(c2nc3ccccc3n2Cc2c(C)cc(C)cc2C)CC1=O (configuration not stated)	Vif-A3F inh 13µM (no result: TSHR antagonist, PLK1 PBD inh)
COc1ccc(CCNc2nc(SCc3ccccc3F)nc3ccccc23)cc1OC	none (no result: TSHR antagonist, PLK1 PBD inh)
Cc1cc(C)c(S(=O)(=O)Nc2ccc(-c3ccc(N4CCCCC4)nn3)cc2)c(C)c1	none (no result: TSHR antagonist, PLK1 PBD inh)

Source: PubChem (National Center for Advancing Translational Sciences (NCATS))
